Values joined by “and” are separate entries in the source; they are usually repeats but may differ in a detail not shown here. Identical values can stand only once. Screen size: about 5,500 compounds; about 2,000 (36%) were called active. About 18% were inconclusive and are not listed. No stated cut-off is given here; in the data, active means normalized growth mostly below about 0.91 (no sharp cut-off); inconclusive means no clear call, values can overlap the other calls; inactive means mostly above about 0.92. The list shows a part of the results.
Assay: chemical genetic growth profiling, strain panel (AID 1159580);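 further: tested at 20 µM; growth read once vehicle control cultures reached saturation at 30 °C; 1 = growth at the plate median or of vehicle wells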
Details: S. cerevisiae deletion strains, growth OD

Measured: normalized growth

CC(C)=CCC/C(C)=C/CO
inactive: locus YAL013W, strain DEP1, stronger effect = lower value 1.01 | locus YAL021C, strain ccr4, stronger effect = lower value 1.02 | locus YAL026C, strain drs2, stronger effect = lower value 0.98 | locus YAL030W, strain snc1, stronger effect = lower value 0.995 | locus YBL061C, strain skt5, stronger effect = lower value 0.986 | locus YBR009C, strain hhf1, stronger effect = lower value 1.01 | locus YBR021W, strain FUR4, stronger effect = lower value 1 | locus YBR023C, strain chs3, stronger effect = lower value 1 | locus YBR171W, strain sec66, stronger effect = lower value 0.973 | locus YBR229C, strain ROT2, stronger effect = lower value 1.02 | locus YBR231C, strain swc5, stronger effect = lower value 1.02 | locus YBR279W, strain paf1, stronger effect = lower value 1.01 | locus YCL011C, strain gbp2, stronger effect = lower value 0.972 | locus YCL016C, strain dcc1, stronger effect = lower value 1.02 | locus YCL029C, strain bik1, stronger effect = lower value 0.988 | locus YCL069W, strain vba3, stronger effect = lower value 0.986 | locus YCR088W, strain abp1, stronger effect = lower value 0.976 | locus YDL005C, strain med2, stronger effect = lower value 0.979 | locus YDL035C, strain GPR1, stronger effect = lower value 1.01 | locus YDL040C, strain nat1, stronger effect = lower value 0.977 | locus YDL074C, strain BRE1, stronger effect = lower value 0.994 | locus YDL101C, strain DUN1, stronger effect = lower value 1.01 | locus YDL134C, strain PPH21, stronger effect = lower value 1.02 | locus YDL185W, strain tfp1, stronger effect = lower value 0.985 | locus YDL192W, strain arf1, stronger effect = lower value 1 | locus YDR001C, strain nth1, stronger effect = lower value 0.992 | locus YDR069C, strain doa4, stronger effect = lower value 0.984 | locus YDR101C, strain arx1, stronger effect = lower value 0.978 | locus YDR137W, strain rgp1, stronger effect = lower value 0.982 | locus YDR150W, strain NUM1, stronger effect = lower value 1.01 | locus YDR159W, strain sac3, stronger effect = lower value 0.937 | locus YDR162C, strain NBP2, stronger effect = lower value 1.01 | locus YDR195W, strain ref2 0.968 | locus YDR297W, strain sur2, stronger effect = lower value 0.987 | locus YDR318W, strain mcm21, stronger effect = lower value 0.995 | locus YDR334W, strain swr1, stronger effect = lower value 0.99 | locus YDR335W, strain msn5, stronger effect = lower value 0.987 | locus YDR388W, stronger effect = lower value 0.987 | locus YDR392W, strain spt3, stronger effect = lower value 0.929 | locus YDR502C, strain sam2, stronger effect = lower value 0.989 | locus YEL003W, strain gim4, stronger effect = lower value 0.986 | locus YEL037C, strain rad23, stronger effect = lower value 0.978 | locus YEL061C, strain CIN8 (second series), stronger effect = lower value 0.975 | locus YEL061C, strain CIN8, stronger effect = lower value 1.01 | locus YER015W, strain faa2, stronger effect = lower value 0.982 | locus YER016W, strain bim1, stronger effect = lower value 0.98 | locus YER110C, stronger effect = lower value 0.985 | locus YER111C, strain swi4, stronger effect = lower value 0.988 | locus YER155C, strain BEM2 (second series), stronger effect = lower value 1.02 | locus YER155C, strain BEM2, stronger effect = lower value 1.01 | locus YER167W, strain BCK2, stronger effect = lower value 1.01 | locus YFR010W, strain ubp6, stronger effect = lower value 0.978 | locus YGL078C, strain dbp3, stronger effect = lower value 0.984 | locus YGL086W, strain mad1, stronger effect = lower value 0.992 | locus YGL167C, strain pmr1, stronger effect = lower value 0.986 | locus YGL173C, strain kem1, stronger effect = lower value 0.958 | locus YGL227W, strain vid30, stronger effect = lower value 0.981 | locus YGL240W, strain doc1, stronger effect = lower value 0.967 | locus YGL248W, strain PDE1, stronger effect = lower value 1.03 | locus YGL253W, strain hxk2, stronger effect = lower value 0.961 | locus YGR078C, strain PAC10, stronger effect = lower value 1 | locus YGR135W, strain pre9, stronger effect = lower value 0.988 | locus YGR229C, strain SMI1, stronger effect = lower value 0.998 | locus YGR252W, strain gcn5, stronger effect = lower value 1.03 | locus YHR013C, strain ard1, stronger effect = lower value 1 | locus YHR027C, strain rpn1, stronger effect = lower value 0.977 | locus YHR030C, strain SLT2, stronger effect = lower value 1.01 | locus YHR079C, strain IRE1 (second series), stronger effect = lower value 0.993 | locus YHR079C, strain IRE1, stronger effect = lower value 0.994 | locus YHR094C, strain hxt1, stronger effect = lower value 0.995 | locus YHR129C, strain ARP1, stronger effect = lower value 1.01 | locus YHR142W, strain chs7, stronger effect = lower value 0.998 | locus YHR200W, strain rpn10, stronger effect = lower value 1 | locus YIL066C, strain RNR3, stronger effect = lower value 1.01 | locus YIL073C, strain SPO22, stronger effect = lower value 0.989 | locus YIL125W, strain kgd1, stronger effect = lower value 1 | locus YIR030C, strain dcg1, stronger effect = lower value 0.993 | locus YJL092W, strain hpr5, stronger effect = lower value 0.985 | locus YJL095W, strain BCK1 (second series), stronger effect = lower value 0.982 | locus YJL095W, strain BCK1, stronger effect = lower value 1 and 0.989 | locus YJL115W, strain asf1, stronger effect = lower value 0.993 | locus YJL129C, strain trk1, stronger effect = lower value 0.981 | locus YJL134W, strain LCB3, stronger effect = lower value 1.01 | locus YJL154C, strain vps35, stronger effect = lower value 0.988 | locus YJL164C, strain tpk1, stronger effect = lower value 1.02 | locus YJL166W, strain qcr8, stronger effect = lower value 1.01 | locus YJL168C, strain set2, stronger effect = lower value 0.992 | locus YJL187C, strain SWE1 (second series), stronger effect = lower value 1.01 | locus YJL187C, strain SWE1, stronger effect = lower value 0.993 | locus YJR043C, strain POL32, stronger effect = lower value 0.986 | locus YJR066W, strain TOR1, stronger effect = lower value 0.994

Source: PubChem BioAssay AID1159580 (chemical genetic matrix, 2015)
